# From article PMC7862700, “An all-to-all approach to the identification of sequence-specific readers for epigenetic DNA modifications on cytosine”
# Experiments:
# Assay in all cases: DAPPL (digital affinity profiling via proximity ligation, sequencing); 10 mM Tris-HCl pH 7.5, 50 mM NaCl, 1 mM DTT, 4% glycerol, room temperature, 30 min; GST-TFs on glutathione beads, 16-mer random dsDNA library, 0.1% formaldehyde crosslink after washing; high values mean tight binding
# Details in all cases: protein: recombinant; tags: N-terminal GST; dsDNA, one strand shown
# ERF = target: T1, ERF (Homo sapiens, UniProt P50548 1-548)
# T1 sequence: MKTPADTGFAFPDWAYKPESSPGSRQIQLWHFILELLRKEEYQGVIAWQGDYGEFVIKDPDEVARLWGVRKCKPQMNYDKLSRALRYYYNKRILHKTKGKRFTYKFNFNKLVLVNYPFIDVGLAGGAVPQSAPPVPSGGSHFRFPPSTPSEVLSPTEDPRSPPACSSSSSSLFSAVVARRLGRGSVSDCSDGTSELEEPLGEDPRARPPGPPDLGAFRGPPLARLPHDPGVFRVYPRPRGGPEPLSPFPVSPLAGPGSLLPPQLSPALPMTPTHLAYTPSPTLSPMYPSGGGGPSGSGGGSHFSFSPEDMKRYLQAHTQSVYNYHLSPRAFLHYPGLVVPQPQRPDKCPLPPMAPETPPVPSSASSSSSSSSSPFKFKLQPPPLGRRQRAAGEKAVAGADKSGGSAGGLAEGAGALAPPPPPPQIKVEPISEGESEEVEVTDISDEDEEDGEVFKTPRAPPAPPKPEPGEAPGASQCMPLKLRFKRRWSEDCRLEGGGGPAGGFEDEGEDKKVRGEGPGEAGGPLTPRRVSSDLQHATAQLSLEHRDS
# Summary of the method: (§1)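 Yeast served to express human transcription factors as GST fusions, which were then captured on glutathione beads and labelled with DNA barcodes. Pooled with a tag-only sample, they were incubated with 200 nmole of a 16-mer random double-stranded DNA library for 30 min at room temperature in Tris/NaCl/DTT/glycerol buffer, washed, crosslinked with 0.1% formaldehyde, ligated by proximity, amplified by PCR and sequenced. Dividing each hexamer's read frequency for a factor by its frequency for the tag-only sample gives the binding signal.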
# ETV3L = target: T2, ETV3L (Homo sapiens, UniProt Q6ZN32 1-361)
# T2 sequence: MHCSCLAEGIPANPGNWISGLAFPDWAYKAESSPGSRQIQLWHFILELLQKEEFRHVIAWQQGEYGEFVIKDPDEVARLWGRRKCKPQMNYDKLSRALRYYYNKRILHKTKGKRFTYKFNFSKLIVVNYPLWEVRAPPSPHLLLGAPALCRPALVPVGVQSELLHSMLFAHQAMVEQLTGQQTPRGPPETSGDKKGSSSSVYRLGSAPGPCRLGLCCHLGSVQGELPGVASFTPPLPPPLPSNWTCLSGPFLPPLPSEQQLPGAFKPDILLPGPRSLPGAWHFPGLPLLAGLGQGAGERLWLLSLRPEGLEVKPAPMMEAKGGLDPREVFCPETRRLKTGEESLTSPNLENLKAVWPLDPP
# Summary of the method: as §1
# ETS2 = target: T3, ETS2 (Homo sapiens, UniProt P15036 1-469)
# T3 sequence: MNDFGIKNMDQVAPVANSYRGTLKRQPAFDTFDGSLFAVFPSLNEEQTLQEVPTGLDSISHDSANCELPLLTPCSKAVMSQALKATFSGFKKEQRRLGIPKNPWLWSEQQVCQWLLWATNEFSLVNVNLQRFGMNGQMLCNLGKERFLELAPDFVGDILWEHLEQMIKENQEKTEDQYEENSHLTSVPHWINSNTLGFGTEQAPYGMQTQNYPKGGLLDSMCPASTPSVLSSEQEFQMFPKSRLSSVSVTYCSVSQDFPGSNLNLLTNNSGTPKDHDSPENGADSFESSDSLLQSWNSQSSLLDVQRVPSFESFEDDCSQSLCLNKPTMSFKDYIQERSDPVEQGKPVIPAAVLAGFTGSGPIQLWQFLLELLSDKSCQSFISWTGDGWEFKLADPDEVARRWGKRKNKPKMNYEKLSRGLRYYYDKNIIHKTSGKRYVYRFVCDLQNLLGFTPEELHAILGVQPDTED
# Summary of the method: as §1
# SPDEF = target: T4, SPDEF (Homo sapiens, UniProt O95238 1-335)
# T4 sequence: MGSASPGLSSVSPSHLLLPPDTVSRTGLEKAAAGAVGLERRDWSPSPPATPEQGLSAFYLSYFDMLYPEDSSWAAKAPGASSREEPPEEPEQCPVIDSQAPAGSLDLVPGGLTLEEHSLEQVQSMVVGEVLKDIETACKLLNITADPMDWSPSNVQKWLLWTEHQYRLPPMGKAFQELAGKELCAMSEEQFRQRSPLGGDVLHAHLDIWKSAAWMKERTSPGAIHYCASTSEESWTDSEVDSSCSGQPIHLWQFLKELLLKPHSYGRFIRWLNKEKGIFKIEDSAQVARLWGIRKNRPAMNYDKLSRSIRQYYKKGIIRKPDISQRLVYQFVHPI
# Summary of the method: as §1
# ETV7 = target: T5, ETV7 (Homo sapiens, UniProt Q9Y603 1-341)
# T5 sequence: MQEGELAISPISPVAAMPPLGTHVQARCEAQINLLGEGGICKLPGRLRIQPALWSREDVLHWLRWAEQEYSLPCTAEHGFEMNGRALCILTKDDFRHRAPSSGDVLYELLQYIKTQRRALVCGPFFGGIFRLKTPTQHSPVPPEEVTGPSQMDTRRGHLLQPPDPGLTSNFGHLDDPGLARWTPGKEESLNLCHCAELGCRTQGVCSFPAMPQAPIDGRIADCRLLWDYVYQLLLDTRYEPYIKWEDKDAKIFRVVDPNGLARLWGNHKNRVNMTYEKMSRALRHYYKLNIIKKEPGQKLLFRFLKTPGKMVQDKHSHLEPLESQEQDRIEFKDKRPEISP
# Summary of the method: as §1
# ELF5 = target: T6, ELF5 (Homo sapiens, UniProt Q9UKW6-2 1-255)
# T6 sequence: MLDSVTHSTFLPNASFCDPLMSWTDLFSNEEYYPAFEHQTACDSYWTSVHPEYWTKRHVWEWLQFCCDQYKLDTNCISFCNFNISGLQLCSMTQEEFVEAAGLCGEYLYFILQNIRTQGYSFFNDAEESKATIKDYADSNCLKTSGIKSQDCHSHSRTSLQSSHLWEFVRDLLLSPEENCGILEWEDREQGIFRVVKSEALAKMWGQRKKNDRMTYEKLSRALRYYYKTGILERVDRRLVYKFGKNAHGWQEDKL
# Summary of the method: as §1
# ETV3 = target: T7, ETV3 (Homo sapiens, UniProt P41162-2 1-143)
# T7 sequence: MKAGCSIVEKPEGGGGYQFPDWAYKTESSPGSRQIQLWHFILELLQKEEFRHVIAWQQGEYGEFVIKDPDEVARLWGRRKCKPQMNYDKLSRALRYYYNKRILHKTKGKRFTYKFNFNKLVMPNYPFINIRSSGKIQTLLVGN
# Summary of the method: as §1
# ETV6 = ETV6 (Homo sapiens, UniProt P41212 1-452)
# Sequence of ETV6 (P41212 whole entry): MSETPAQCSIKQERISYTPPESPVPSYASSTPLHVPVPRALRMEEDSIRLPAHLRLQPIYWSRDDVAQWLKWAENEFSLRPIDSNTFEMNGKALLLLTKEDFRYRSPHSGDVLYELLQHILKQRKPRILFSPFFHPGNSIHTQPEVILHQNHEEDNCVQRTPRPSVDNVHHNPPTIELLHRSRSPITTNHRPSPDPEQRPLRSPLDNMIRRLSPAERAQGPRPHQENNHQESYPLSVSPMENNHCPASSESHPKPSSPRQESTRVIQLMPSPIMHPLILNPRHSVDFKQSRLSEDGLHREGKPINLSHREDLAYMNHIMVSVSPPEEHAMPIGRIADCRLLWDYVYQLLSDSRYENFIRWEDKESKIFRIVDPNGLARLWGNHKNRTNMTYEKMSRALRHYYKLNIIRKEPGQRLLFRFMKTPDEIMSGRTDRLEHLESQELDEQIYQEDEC
# Summary of the method: as §1
Sequence,binding signal (ERF),binding signal (ETV3L),binding signal (ETS2),binding signal (SPDEF),binding signal (ETV7),binding signal (ELF5),binding signal (ETV3),binding signal (ETV6)
TATCTA,"1.27 fold enrichment (6-mer frequency, TF over GST control)","1.18 fold enrichment (6-mer frequency, TF over GST control)","1.26 fold enrichment (6-mer frequency, TF over GST control)","1.23 fold enrichment (6-mer frequency, TF over GST control)","1.26 fold enrichment (6-mer frequency, TF over GST control)","1.18 fold enrichment (6-mer frequency, TF over GST control)","1.29 fold enrichment (6-mer frequency, TF over GST control)","1.28 fold enrichment (6-mer frequency, TF over GST control)"
TGTATC,"1.39 fold enrichment (6-mer frequency, TF over GST control)","1.28 fold enrichment (6-mer frequency, TF over GST control)","1.42 fold enrichment (6-mer frequency, TF over GST control)","1.89 fold enrichment (6-mer frequency, TF over GST control)","1.31 fold enrichment (6-mer frequency, TF over GST control)","1.51 fold enrichment (6-mer frequency, TF over GST control)","1.54 fold enrichment (6-mer frequency, TF over GST control)","1.36 fold enrichment (6-mer frequency, TF over GST control)"
ACTTAA,"1.26 fold enrichment (6-mer frequency, TF over GST control)","1.16 fold enrichment (6-mer frequency, TF over GST control)","1.19 fold enrichment (6-mer frequency, TF over GST control)","1.17 fold enrichment (6-mer frequency, TF over GST control)","1.27 fold enrichment (6-mer frequency, TF over GST control)","1.16 fold enrichment (6-mer frequency, TF over GST control)","1.17 fold enrichment (6-mer frequency, TF over GST control)","1.21 fold enrichment (6-mer frequency, TF over GST control)"
AAGCAG,"1 fold enrichment (6-mer frequency, TF over GST control)","1.04 fold enrichment (6-mer frequency, TF over GST control)","1.14 fold enrichment (6-mer frequency, TF over GST control)","1.13 fold enrichment (6-mer frequency, TF over GST control)","1.14 fold enrichment (6-mer frequency, TF over GST control)","1.19 fold enrichment (6-mer frequency, TF over GST control)","1.1 fold enrichment (6-mer frequency, TF over GST control)","1.11 fold enrichment (6-mer frequency, TF over GST control)"
CACCTT,"1.33 fold enrichment (6-mer frequency, TF over GST control)","1.14 fold enrichment (6-mer frequency, TF over GST control)","1.24 fold enrichment (6-mer frequency, TF over GST control)","1.31 fold enrichment (6-mer frequency, TF over GST control)","1.12 fold enrichment (6-mer frequency, TF over GST control)","1.21 fold enrichment (6-mer frequency, TF over GST control)","1.31 fold enrichment (6-mer frequency, TF over GST control)","1.25 fold enrichment (6-mer frequency, TF over GST control)"
TACAGG,"1.1 fold enrichment (6-mer frequency, TF over GST control)","1.27 fold enrichment (6-mer frequency, TF over GST control)","1.08 fold enrichment (6-mer frequency, TF over GST control)","1.39 fold enrichment (6-mer frequency, TF over GST control)","1.12 fold enrichment (6-mer frequency, TF over GST control)","1.22 fold enrichment (6-mer frequency, TF over GST control)","1.18 fold enrichment (6-mer frequency, TF over GST control)","1.19 fold enrichment (6-mer frequency, TF over GST control)"
AATATA,"1.39 fold enrichment (6-mer frequency, TF over GST control)","1.31 fold enrichment (6-mer frequency, TF over GST control)","1.34 fold enrichment (6-mer frequency, TF over GST control)","1.23 fold enrichment (6-mer frequency, TF over GST control)","1.36 fold enrichment (6-mer frequency, TF over GST control)","1.33 fold enrichment (6-mer frequency, TF over GST control)","1.35 fold enrichment (6-mer frequency, TF over GST control)","1.36 fold enrichment (6-mer frequency, TF over GST control)"
CTGAAG,"1.26 fold enrichment (6-mer frequency, TF over GST control)","1.09 fold enrichment (6-mer frequency, TF over GST control)","1.22 fold enrichment (6-mer frequency, TF over GST control)","1.15 fold enrichment (6-mer frequency, TF over GST control)","1.07 fold enrichment (6-mer frequency, TF over GST control)","1.06 fold enrichment (6-mer frequency, TF over GST control)","1.05 fold enrichment (6-mer frequency, TF over GST control)","1.05 fold enrichment (6-mer frequency, TF over GST control)"
